{"source": "PubChem BioAssay (EPA / NIEHS)", "note": "Results filed as inconclusive are left out. Calls of active or inactive are those of the source. Rule for the calls: active = hit-call score of the fitted dose curve at least 0.9, where 1 is the maximum; inconclusive = response in the unintended direction; inactive = score below 0.9."}
{"assay": "ACEA_ER_AUC_viability: ACEA Biosciences xCELLigence Real-Time Cell Analysis on Estrogen Receptor Agonism for Viability (AID 2283782);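 note: continuous compound exposure with impedance area under curve over 80 h; hit means loss of impedance signal meaning reduced cell growth or viability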", "summary_of_the_method": "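T47D cells preconditioned in phenol red-free RPMI with charcoal-stripped FBS, then dosed with 8-point 1:4 series from 100 uM (up to 0.5% DMSO). Impedance monitored up to ~80 h; area-under-curve loss versus DMSO taken as viability.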"}
{"compound": "COC(=O)Cc1ccccc1", "AC50": "30.7 µM (active)"}
{"compound": "CC1CCCCC1NC(=O)Nc1ccccc1", "note": "(configuration not stated)", "AC50": "26.2 µM (active)"}
{"compound": "CC(C)c1ccc(CO)cc1", "outcome": "inactive"}
{"compound": "OCC(O)CCl", "note": "(configuration not stated)", "outcome": "inactive"}
{"compound": "CCc1ccccc1N", "outcome": "inactive"}
{"compound": "Nc1ccc(N=Nc2ccc(-c3ccc(N=Nc4c(S(=O)(=O)O)cc5cc(S(=O)(=O)O)c(N=Nc6ccccc6)c(O)c5c4N)cc3)cc2)c(N)c1", "outcome": "inactive"}
{"compound": "O=C(CCl)CCl", "AC50": "62.7 µM (active)"}
{"compound": "COP(=S)(OC)Oc1c(Cl)cc(C)cc1Cl", "outcome": "inactive"}
{"compound": "CC(C)OC(=O)Nc1ccccc1", "outcome": "inactive"}
{"compound": "CN(CCCC(=O)c1cccnc1)N=O", "outcome": "inactive"}
{"compound": "ClCc1cccnc1", "AC50": "50 µM (active)"}
{"compound": "NC(=S)Nc1ccccc1", "AC50": "60.6 µM (active)"}
{"compound": "C=CC(=O)N(C)C", "AC50": "50 µM (active)"}
{"compound": "COP(=S)(OC)Oc1cc(Cl)c(Cl)cc1Cl", "AC50": "88 µM (active)"}
{"compound": "CCN(CC)C(=O)Cl", "outcome": "inactive"}
{"compound": "ClCc1ccccn1", "AC50": "50 µM (active)"}
{"compound": "BrCCBr", "outcome": "inactive"}
{"compound": "N#CCc1ccc(Cl)cc1", "outcome": "inactive"}
{"compound": "CCCCP(CCCC)CCCC", "AC50": "27.9 µM (active)"}
{"compound": "CCC(C)c1cccc(C(C)CC)c1O", "note": "(configuration not stated)", "AC50": "77.1 µM (active)"}
{"compound": "O=C(O)CCC(F)(C(F)(F)F)C(F)(F)F", "outcome": "inactive"}
{"compound": "O=C(O)Cc1ccccc1", "AC50": "50 µM (active)"}
{"compound": "COc1ccc(OC)c(C=O)c1", "AC50": "50 µM (active)"}
{"compound": "C(=NC1CCCCC1)=NC1CCCCC1", "AC50": "28.6 µM (active)"}
{"compound": "ClC1=C(Cl)[C@]2(Cl)[C@@H]3[C@@H](Cl)[C@@H](Cl)C[C@@H]3[C@@]1(Cl)C2(Cl)Cl", "outcome": "inactive"}
{"compound": "N#Cc1ccccn1", "outcome": "inactive"}
{"compound": "Nc1cccc(Cl)c1", "outcome": "inactive"}
{"compound": "N#CCCO", "AC50": "22 µM (active)"}
{"compound": "Nc1cccc2ccccc12", "AC50": "80.2 µM (active)"}
{"compound": "ClCCBr", "outcome": "inactive"}
{"compound": "O=[N+]([O-])c1c(Cl)c(Cl)cc(Cl)c1Cl", "outcome": "inactive"}
{"compound": "O=C(c1ccccc1)C(Cl)Cl", "AC50": "22.6 µM (active)"}
{"compound": "O=C(Cl)c1ccc(Cl)cc1", "outcome": "inactive"}
{"compound": "CC(C)CCCCCCOC(=O)c1ccccc1C(=O)OCCCCCCC(C)C", "AC50": "40.9 µM (active)"}
{"compound": "COS(=O)(=O)c1ccc(C)cc1", "outcome": "inactive"}
{"compound": "CCSC(C)CC1CC(=O)C(C(CC)=NOC/C=C/Cl)=C(O)C1", "note": "(configuration not stated)", "outcome": "inactive"}
{"compound": "COP(=S)(OC)Oc1cc(Cl)c(Br)cc1Cl", "AC50": "92.6 µM (active)"}
